Assay results published in PubChem BioAssay (NCI).
The panel holds about 83,000 compounds, 20% with a hit somewhere; the sample as a whole holds those more often.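 For each line, cells grew in 96-well plates with the test compound present at a single concentration for 48 hours.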 The source made the active and inactive calls. How the source made its calls: active means growth percent below 10; inactive means the rest.

Legend:
Assay in all cases: NCI-60 one-dose screen, 48 h (100 = growth as untreated, 0 = no growth, -100 = all killed)
Details in all cases: 10 µM unless noted
NCI-H23 lung = system: NCI-H23 lung
NCI-H226 lung = system: NCI-H226 lung
NCI-H322M lung = system: NCI-H322M lung
HOP-62 NSCLC = system: HOP-62 NSCLC
NCI-H460 lung = system: NCI-H460 lung
HOP-92 NSCLC = system: HOP-92 NSCLC
NCI-H522 lung = system: NCI-H522 lung
A549/ATCC NSCLC = system: A549/ATCC NSCLC
786-0 renal = system: 786-0 renal
COLO 205 colon = system: COLO 205 colon
DU-145 prostate = system: DU-145 prostate
K-562 leukemia = system: K-562 leukemia
MALME-3M melanoma = system: MALME-3M melanoma
MDA-MB-231 breast = system: MDA-MB-231 breast
RXF 393 renal = system: RXF 393 renal
SF-268 CNS = system: SF-268 CNS
SF-295 CNS = system: SF-295 CNS
SF-539 CNS = system: SF-539 CNS
UACC-257 melanoma = system: UACC-257 melanoma
M14 melanoma = system: M14 melanoma

Measured: growth

COC(=O)c1c(C(=O)OC)c2ccc3c4ccccc4ccc3n2c1C(=O)OC
inactive: NCI-H23 lung 102% | NCI-H226 lung 100% | NCI-H322M lung 101% | HOP-62 NSCLC 110% | NCI-H460 lung 111% | HOP-92 NSCLC 97.5% | NCI-H522 lung 100% | A549/ATCC NSCLC 97.2% | 786-0 renal 100% | COLO 205 colon 115% | DU-145 prostate 121% | K-562 leukemia 117% | MALME-3M melanoma 96% | MDA-MB-231 breast 110% | RXF 393 renal 74.9% | SF-268 CNS 103% | SF-295 CNS 93.5% | SF-539 CNS 99.3% | UACC-257 melanoma 101% | M14 melanoma 102%

CN(C)CCCc1ccc(Nc2cnn(C)c(=O)c2Cl)cc1
inactive: NCI-H23 lung 98% | NCI-H226 lung 99% | NCI-H322M lung 92.9% | HOP-62 NSCLC 108% | NCI-H460 lung 103% | HOP-92 NSCLC 110% | NCI-H522 lung 96.3% | A549/ATCC NSCLC 93.8% | 786-0 renal 95.9% | COLO 205 colon 118% | DU-145 prostate 116% | K-562 leukemia 89.8% | MALME-3M melanoma 88.8% | MDA-MB-231 breast 108% | RXF 393 renal 90.2% | SF-268 CNS 113% | SF-295 CNS 89.2% | SF-539 CNS 94% | UACC-257 melanoma 98.5% | M14 melanoma 100%

CC[C@]12C=CCN3CC[C@@]4(c5ccc(OC)cc5N(C)[C@H]4[C@@](O)(C(=O)OC)[C@@H]1OC(=O)CCC[P+](c1ccc(OC)cc1)(c1ccc(OC)cc1)c1ccc(OC)cc1)[C@@H]32
active: NCI-H23 lung -92.5% | NCI-H226 lung -80.3% | NCI-H322M lung -97.7% | HOP-62 NSCLC -81.6% | NCI-H460 lung -85.2% | HOP-92 NSCLC -82.9% | NCI-H522 lung -89.4% | A549/ATCC NSCLC -91.4% | 786-0 renal -89.5% | COLO 205 colon -64.4% | DU-145 prostate -75.4% | K-562 leukemia -1.75% | MALME-3M melanoma -97.8% | MDA-MB-231 breast -97% | RXF 393 renal -92.6% | SF-268 CNS -34.3% | SF-295 CNS -93.7% | SF-539 CNS -98.9% | UACC-257 melanoma -93.5% | M14 melanoma -88.4%

O=C(N/N=C/c1ccc(Cl)cc1)c1ccc(OCc2nc3ccc(Cl)cc3[nH]2)cc1
active: NCI-H23 lung 4.91% | HOP-62 NSCLC -41.6% | NCI-H460 lung -82.3% | NCI-H522 lung 7.51% | A549/ATCC NSCLC -60.1% | 786-0 renal -63.1% | COLO 205 colon 4.04% | DU-145 prostate -36.1% | MDA-MB-231 breast 6.26% | RXF 393 renal -10% | M14 melanoma -14.1%
inactive: NCI-H226 lung 77.4% | NCI-H322M lung 71.3% | HOP-92 NSCLC 19.6% | K-562 leukemia 14.6% | MALME-3M melanoma 37.5% | SF-268 CNS 82.1% | SF-295 CNS 13.8% | SF-539 CNS 67.6% | UACC-257 melanoma 24.8%

COc1ccc(-c2cc(-c3ccccc3)c(C#N)c(=O)[nH]2)cc1S(N)(=O)=O
inactive: NCI-H23 lung 106% | NCI-H226 lung 103% | NCI-H322M lung 113% | HOP-62 NSCLC 97.6% | NCI-H460 lung 104% | HOP-92 NSCLC 110% | NCI-H522 lung 93.3% | A549/ATCC NSCLC 98.7% | 786-0 renal 94.7% | COLO 205 colon 118% | DU-145 prostate 103% | K-562 leukemia 109% | MALME-3M melanoma 97.9% | RXF 393 renal 100% | SF-268 CNS 101% | SF-295 CNS 108% | SF-539 CNS 96.3% | UACC-257 melanoma 98.9% | M14 melanoma 99.7%
active: MDA-MB-231 breast -18.1%

COc1ccc(N=Nc2c(N)nn3c(-c4ccc5c(c4)C=S=C5)ccnc23)cc1
inactive: NCI-H23 lung 27% | NCI-H226 lung 22.8% | NCI-H322M lung 49.1% | HOP-62 NSCLC 42.5% | NCI-H460 lung 35.3% | A549/ATCC NSCLC 43% | 786-0 renal 55.7% | COLO 205 colon 54.8% | DU-145 prostate 35.4% | K-562 leukemia 15.4% | MALME-3M melanoma 43.9% | MDA-MB-231 breast 25% | RXF 393 renal 12.2% | SF-268 CNS 67.7% | SF-295 CNS 33.8% | SF-539 CNS 22.6% | UACC-257 melanoma 85.3% | M14 melanoma 58.9%
active: HOP-92 NSCLC 4.83% | NCI-H522 lung -12.6%

CCOc1ccccc1[C@H]1C(C(=O)c2ccc(Cl)cc2)C2(N[C@@H]1c1ccccc1)C(=O)Nc1ccccc12 (stereo not given in full)
active: NCI-H23 lung 4.22% | NCI-H226 lung -18.4% | NCI-H460 lung -36.3% | HOP-92 NSCLC -22.4% | NCI-H522 lung -3.52% | 786-0 renal -16.4% | COLO 205 colon -81.5% | K-562 leukemia 0.16% | MALME-3M melanoma -15.9% | MDA-MB-231 breast 2.23% | RXF 393 renal -66.5% | SF-295 CNS 9.84%
inactive: NCI-H322M lung 36.1% | HOP-62 NSCLC 32.9% | A549/ATCC NSCLC 57.4% | DU-145 prostate 31% | SF-268 CNS 43.9% | SF-539 CNS 28% | UACC-257 melanoma 55.3% | M14 melanoma 15.2%

Fc1ccc(F)c(CNc2nc(SCCN3CCOCC3)nc3c2cnn3CC(Cl)c2ccc(Br)cc2)c1 (stereo not given)
inactive: NCI-H23 lung 40.3% | NCI-H226 lung 16.2% | NCI-H322M lung 75.2% | HOP-62 NSCLC 47.8% | HOP-92 NSCLC 20.1% | NCI-H522 lung 37.6% | A549/ATCC NSCLC 20.9% | 786-0 renal 17.7% | DU-145 prostate 43.3% | K-562 leukemia 10.6% | SF-268 CNS 30.1% | SF-539 CNS 17.9% | M14 melanoma 18.1%
active: NCI-H460 lung 6.7% | COLO 205 colon -57% | MALME-3M melanoma -30% | MDA-MB-231 breast 6.86% | RXF 393 renal -4.06% | SF-295 CNS 5.06% | UACC-257 melanoma 6.07%

COc1cccc(/C=C/c2nc3ccccc3c(=O)n2CC(=O)Nc2ccccc2)c1
active: HOP-62 NSCLC 4.65% | 786-0 renal -8.65% | MDA-MB-231 breast -29% | RXF 393 renal 0.184%
inactive: NCI-H23 lung 59.2% | NCI-H226 lung 13.9% | NCI-H322M lung 72.3% | NCI-H460 lung 51.4% | HOP-92 NSCLC 19.5% | NCI-H522 lung 53.3% | A549/ATCC NSCLC 16.9% | COLO 205 colon 75.5% | DU-145 prostate 87.8% | K-562 leukemia 93% | MALME-3M melanoma 56.1% | SF-268 CNS 69.5% | SF-295 CNS 48.8% | SF-539 CNS 11.8% | UACC-257 melanoma 67.8% | M14 melanoma 47.8%

C=CC(=O)Nc1ccc(C(=O)/C=C/c2ccc(N(C)C)cc2)c(O)c1
inactive: NCI-H226 lung 28.6% | NCI-H322M lung 41.1% | HOP-62 NSCLC 10.1% | HOP-92 NSCLC 45.8% | A549/ATCC NSCLC 12.8% | K-562 leukemia 12% | MDA-MB-231 breast 26.9% | SF-268 CNS 21.5% | SF-295 CNS 13.1%
active: NCI-H23 lung 4.7% | NCI-H460 lung 0.849% | NCI-H522 lung -67.5% | 786-0 renal -1.73% | COLO 205 colon -59.6% | DU-145 prostate 7.83% | MALME-3M melanoma 3.17% | RXF 393 renal -63.8% | SF-539 CNS -21.8% | UACC-257 melanoma 0.649% | M14 melanoma -5.06%

Cc1ccc(-c2cc(C(=O)N=Nc3c(O)[nH]c4ccc(F)cc34)c3ccccc3n2)cc1
active: HOP-62 NSCLC 6.08% | NCI-H460 lung 1.25% | SF-539 CNS -39.7%
inactive: NCI-H23 lung 15.1% | NCI-H226 lung 59% | NCI-H322M lung 44.4% | HOP-92 NSCLC 104% | NCI-H522 lung 25.5% | A549/ATCC NSCLC 11.2% | 786-0 renal 44% | COLO 205 colon 73.9% | DU-145 prostate 51.1% | K-562 leukemia 60.8% | MALME-3M melanoma 48.4% | MDA-MB-231 breast 11% | RXF 393 renal 109% | SF-268 CNS 65.3% | SF-295 CNS 98.7% | UACC-257 melanoma 69% | M14 melanoma 79.6%

COc1c2c(cc3c1C(CCc1ccccc1)N(C)CC3)OCO2 (stereo not given)
inactive: NCI-H322M lung 28.7% | HOP-62 NSCLC 36.6% | NCI-H522 lung 11.4% | A549/ATCC NSCLC 21.4% | 786-0 renal 12.6% | DU-145 prostate 23.2% | SF-268 CNS 23.2% | UACC-257 melanoma 16.6%
active: NCI-H23 lung 5.64% | NCI-H226 lung -1.8% | NCI-H460 lung 1.55% | HOP-92 NSCLC 1.44% | COLO 205 colon -56.5% | K-562 leukemia 6.06% | MALME-3M melanoma -65.8% | MDA-MB-231 breast -11.7% | RXF 393 renal -12.1% | SF-295 CNS -70.1% | SF-539 CNS -40.2% | M14 melanoma -26.4%

O=C(NNC(=S)NC(=O)c1ccccc1)c1ccc(OCc2nc3ccc(Cl)cc3[nH]2)cc1
inactive: NCI-H460 lung 11.6% | DU-145 prostate 26.3%
active: NCI-H23 lung -71.3% | NCI-H226 lung -43.9% | NCI-H322M lung -41.5% | HOP-62 NSCLC -64.3% | HOP-92 NSCLC -10.8% | NCI-H522 lung 1.39% | A549/ATCC NSCLC -29.2% | 786-0 renal 0.779% | COLO 205 colon -22.5% | K-562 leukemia 4.64% | MALME-3M melanoma -75.4% | MDA-MB-231 breast -71.2% | RXF 393 renal -56.7% | SF-268 CNS -2.2% | SF-295 CNS -80.9% | SF-539 CNS -91.2% | UACC-257 melanoma -24.8% | M14 melanoma -54.5%

C[C@H](NC(=O)c1ccc2c(-c3ccc(C(F)(F)F)cc3)cccc2c1)c1ccccn1
inactive: NCI-H23 lung 70.7% | NCI-H226 lung 28.3% | NCI-H322M lung 50.8% | HOP-62 NSCLC 77.3% | NCI-H460 lung 42.5% | HOP-92 NSCLC 25.5% | NCI-H522 lung 16.9% | A549/ATCC NSCLC 39.6% | 786-0 renal 44.3% | COLO 205 colon 61.6% | DU-145 prostate 56.4% | K-562 leukemia 20.6% | MALME-3M melanoma 67% | MDA-MB-231 breast 59.9% | RXF 393 renal 13% | SF-268 CNS 58.9% | SF-295 CNS 32.5% | SF-539 CNS 62.3% | UACC-257 melanoma 64.3% | M14 melanoma 40.7%
